HPGD inh: blocks human HPGD enzyme activity. P15428. purified HPGD, NADH fluorescence kinetic, PGE2 substrate. Potency, µM, without a hit: at the top dose activity change, negative = inhibition, hits mostly inhibitors. actives 4.3% (n = 150,000). AID 894; further: potency means the concentration at half of the fitted maximal effect
Target sequence (P15428 whole entry, looked up): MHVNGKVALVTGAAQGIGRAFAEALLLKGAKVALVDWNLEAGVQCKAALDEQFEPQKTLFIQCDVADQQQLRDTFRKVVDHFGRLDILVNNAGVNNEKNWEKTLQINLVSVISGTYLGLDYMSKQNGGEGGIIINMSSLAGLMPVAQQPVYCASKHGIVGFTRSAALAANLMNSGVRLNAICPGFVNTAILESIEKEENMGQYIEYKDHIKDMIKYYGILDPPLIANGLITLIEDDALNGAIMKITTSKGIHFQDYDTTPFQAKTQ
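20 nM HPGD preincubated 15 min at room temperature with compound in 50 mM Tris-HCl pH 8, 0.01% Tween 20. Started with 1 mM NAD+ and 30 uM prostaglandin E2; NADH fluorescence (360/450 nm) read 5 times over 30-s intervals, last minus first.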
ALDH1A1 block: ALDH1A1 (human) enzyme inhibition; Purified ALDH1A1, NADH fluorescence, propionaldehyde substrate; Potency, µM (titrated, usually from 75.3 µM), for the others: top-dose activity, negative = inhibition, hits mostly inhibitors; P00352; actives 7.3% (n = 220,000);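 further: potency means the concentration at half of the fitted maximal effect; plate controls were no enzyme wells and a reference inhibitor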
Target sequence (P00352 whole entry, looked up): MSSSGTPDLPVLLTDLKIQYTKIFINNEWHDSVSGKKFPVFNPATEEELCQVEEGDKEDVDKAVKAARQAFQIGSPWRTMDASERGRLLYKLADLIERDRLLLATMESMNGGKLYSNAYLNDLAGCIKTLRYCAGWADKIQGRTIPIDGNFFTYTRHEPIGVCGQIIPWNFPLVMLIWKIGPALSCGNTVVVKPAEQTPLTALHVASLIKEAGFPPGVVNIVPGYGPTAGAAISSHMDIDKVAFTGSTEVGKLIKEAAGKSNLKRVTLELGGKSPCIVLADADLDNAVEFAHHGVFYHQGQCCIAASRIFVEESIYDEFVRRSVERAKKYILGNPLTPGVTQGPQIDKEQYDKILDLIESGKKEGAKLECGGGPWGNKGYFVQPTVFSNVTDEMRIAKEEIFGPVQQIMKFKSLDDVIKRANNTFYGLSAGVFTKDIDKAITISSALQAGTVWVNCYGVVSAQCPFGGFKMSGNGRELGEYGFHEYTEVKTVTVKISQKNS
ALOX12 inhib: inhibitors of human 12-lipoxygenase (ALOX12); P18054; Potency, µM (top dose mostly 57.1 µM), inactives show at the top dose activity change, negative = inhibition, actives largely listed as inhibitors; actives 0.12% (n = 150,000); purified 12-hLO, xylenol orange hydroperoxide absorbance; active means well fitted inhibition curve with a large enough effect; inconclusive means small, poorly fitted or top-dose-only effect; further: potency means the concentration at half of the fitted maximal effect; nearly all actives have a fitted effect of over 55% in size
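Purified human 12hLO (150 nM), preincubated 15 min with compound, then 40 uM arachidonic acid for 30 min, room temperature, Hepes pH 7.0 with 0.01% Triton X-100. Hydroperoxide detected by ferrous iron/xylenol orange; 573/405 nm absorbance ratio gives reaction progress.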
PNC assembly inh: blocks assembly of the perinucleolar compartment. PC3M PTB-GFP, PNC prevalence imaging, 16 h; active compounds read low. activity change (PNC), negative = inhibition, % at 10 µM. actives 3.1% (n = 140,000). AID 2417;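 active means readout at or below -70, meaning at least 70% loss of cells showing the perinucleolar compartment, a nuclear body marking cancer cells; inconclusive means readout between -30 and a set limit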;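 further: plate controls were DMSO wells for no effect and camptothecin positive control wells for full effect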
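Compounds are pinned in duplicate onto adhered PC3M cells stably expressing GFP-tagged PTB and incubated 16 h at 37 C. Cells are then fixed, nuclei stained with Hoechst, and PNC-positive cells counted.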
Lamin A splicing: changes lamin A minigene splicing in HeLa cells. HeLa LMNA splicing GFP/RFP minigene ratio, 48 h. Potency, µM (highest dose often 46.1 µM), inactives show at the highest dose ratio change, negative = inhibition, hits mostly inhibitors. actives 0.01% (n = 200,000). AID 1487; active means well fitted inhibition curve with a large enough effect in the signal ratio, with a control signal flat, not every such curve was filed as active; inconclusive means small, poorly fitted or top-dose-only effect, or effect the other way, or a change in a side signal; the % refers to the signal ratio; further: potency means the concentration at half of the fitted maximal effect
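Read-out is the ratio of GFP to DsRed2 object intensity, acquired by 488 nm laser-scanning cytometry on HeLa lamin A-EGFP minigene reporter cells. Compound incubation 48 hrs at 37 °C in Opti-MEM with 2% FBS; DMSO 0.5% final.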
An asterisk follows results filed as active; ? = inconclusive; . = no result shown; [ ] = another dose, or the depositor's remark. Shown are actives, neighbours in structure and some others; about 10% of the full set was active somewhere. Unless noted, the call rests on the fitted dose curve; in most records, active means well fitted inhibition curve with a large enough effect (not every such curve was filed as active); inconclusive means small, poorly fitted or top-dose-only effect, or another doubt; inactive means no such curve, though single readings can be large or run the other way. Unless noted, on the % scale 0 is the no-effect control and ±100 the full control effect.

SMILES | HPGD inh | ALDH1A1 block | ALOX12 inhib | PNC assembly inh | Lamin A splicing
O=S(=O)(c1cc(Cl)cc(Cl)c1)N1CCCC1c1nc2ccccc2s1 (configuration not stated) | -11% | -2% | 1% | -100* | -1%
Cc1ccc(NC(=O)COC(=O)C(CC(C)C)N2C(=O)C3CC=CCC3C2=O)c(C)c1 (configuration not stated) | -8% | -15% | 0% | -87* | 4%
COc1cc(OC)cc(C(=O)NCCNC(=O)c2ccccc2)c1 | 3% | -17% | -2% | ? | 4%
O=C(NC1CCCCC1)c1ccc(CSc2nc3cccnc3n2Cc2ccc(F)cc2)cc1 | . | . | . | . | 1%[46 µM]
CCN(CC)S(=O)(=O)c1nnc(NC(=O)c2ccc(C)cc2)s1 | . | . | . | . | 4%[46 µM]
CN(C)c1ccc(/C=N/NC(=S)NCc2ccco2)cc1 | ? | ? | -6% | -21 | -6%
O=C(CSc1cc(Cl)ccc1Cl)NCC1CCCO1 (configuration not stated) | 6.3µM* | 5% | -2% | 10 | -2%
COc1ccccc1NC(=O)c1ncoc1-c1ccco1 | . | . | . | . | 8%[46 µM]
COc1ccc2[nH]cc(CCNc3cc(-c4cccnc4)ncn3)c2c1 | . | ? | . | . | 3%
O=C(c1cc2nc(-c3ccco3)cc(C(F)(F)F)n2n1)N1CCCc2ccccc21 | ? | 18µM* | 2% | ? | -4%
CC(=O)C1C(=O)C=C(c2ccco2)CC1c1ccccc1 (configuration not stated) | -26% | 25µM* | -21% | 4 | 12%
COc1ccc(Cc2c(C)nn(-c3nc(C)c(C(=O)Nc4cccc(C(C)=O)c4)s3)c2C)cc1 | . | . | . | . | -3%[46 µM]
Cc1nc2sc3c(c2c(=O)o1)CCCC3 | -6% | 1% | -9% | -28 | 5%
CC(=O)Nc1ccc(Nc2ccc3nonc3c2[N+](=O)[O-])cc1 | . | 22µM* | . | . | ?
CCOc1ccccc1N=CC1=C(O)CC(c2ccccc2)CC1=O (configuration not stated) | . | ? | . | . | -9%[46 µM]
Cc1onc(-c2ccccc2)c1CNC(=O)C1COc2ccccc2O1 (configuration not stated) | . | 18µM* | . | . | .
COc1ccc(C(=O)c2sc(Nc3ccccc3)c(C(=O)Nc3ccc(OC)c(OC)c3)c2N)cc1 | -14% | 18µM* | -9% | 36 | 9%
COc1ccc(-n2c(=S)[nH]c3ccccc32)cc1 | 22µM* | 32µM* | -21% | 0 | 5%
O=C(NC1CCCC1)C1CCCN(S(=O)(=O)c2ccc(-n3cnnn3)cc2)C1 (configuration not stated) | -7% | 5% | 4% | -8 | 0%
CN(C)c1ccc(-c2nn3c(-c4ccc(Cl)cc4)nnc3s2)cc1 | . | ? | -5% | 22 | -5%
Cc1nc2cnc(Nc3ccccc3)nc2n(C2CC2)c1=O | . | 3% | . | . | 7%
Cc1cnc(CNc2ccnc(-c3ccccc3Cl)n2)cn1 | -5% | -3% | -1% | . | 2%
CCOc1cc(NS(=O)(=O)c2ccccc2)c(OCC)cc1NC(=O)c1ccco1 | -12% | 7.9µM* | -6% | 41 | 16%
O=c1ccc2cc(S(=O)(=O)Nc3ccc(F)c(Cl)c3)ccc2[nH]1 | . | . | . | . | 2%[46 µM]
O=C(Nc1ccc(N2CCOCC2)nc1)c1ccc(C(F)(F)F)cc1 | . | 8% | . | . | ?
SMILES | HPGD inh | ALDH1A1 block | ALOX12 inhib | PNC assembly inh | Lamin A splicing
O=S(=O)(c1ccccc1)N1CCC2(CC1)CN(c1ccccc1)C2 | -8% | 14µM* | -7% | . | .
CCOC(=O)Cn1c(=O)n(-c2cccc(Cl)c2)c2nc(-c3ccccc3Cl)nc(C(N)=O)c21 | . | . | . | . | -10%[46 µM]
CN(C(=O)COc1ccc(C(C)(C)C)cc1)C1CCS(=O)(=O)C1 (configuration not stated) | -2% | 1% | -3% | -120* | 0%
N#Cc1ccc(NC(=O)CNc2cc(S(=O)(=O)N3CCOCC3)ccc2NCC2CCCO2)cc1 (configuration not stated) | . | 18µM* | . | . | .
Cc1nc2c3ccccc3nc(SCC(=O)c3ccc(Cl)cc3)n2n1 | -8% | 0% | 0% | 5 | ?
CCOC(=O)c1c(NC(=O)CSc2nnc(-c3cccnc3)n2Cc2ccco2)sc(C)c1C | -21% | 25µM* | -12% | 3 | ?
CC(C)(C)C(=O)/C(=C/c1ccncc1)n1cncn1 | . | 6% | . | . | .
COc1cccc(NC(=O)COC(=O)Cc2ccccc2[N+](=O)[O-])c1 | . | ? | . | . | -14%[46 µM]
O=C(NC1CC1)c1ccc(S(=O)(=O)NC2CCCCCC2)cc1 | -17% | -4% | -2% | -10 | ?
O=C(NCc1ccncc1)/C(=C\c1ccc(F)cc1)NC(=O)c1ccccc1 | -2% | 7% | 1% | 31 | ?
COc1ccc(C)cc1NC(=S)NNC(=O)c1c(Br)cnn1C | . | ? | . | . | 11%[46 µM]
COc1cc(C)ccc1OCCOc1cc(C)ccc1Cl | 2.2µM* | ? | ? | -11 | -1%
COc1ccccc1-n1c(-c2cc(-c3ccc(F)cc3)n[nH]2)n[nH]c1=S | . | 32µM* | . | . | 29%[46 µM]
Cc1ccc2[nH]c(O)c(N=O)c2c1 | . | 32µM* | . | . | .
C=CCNC(=S)NN=C1CCCCCCC1 | . | 0.89µM* | . | . | .
Cc1ccccc1NC(=O)C(NC1CCCCC1)C(C)C (configuration not stated) | . | -4% | . | . | ?
CCN1C(=O)C(=O)N(CC(=O)Nc2ccccc2Oc2ccccc2)C1=O | . | 0% | . | . | .
Cc1cccc(-n2cc(-c3ccccc3)c3c(N4CCOCC4)ncnc32)c1 | . | 18µM* | . | . | ?
CC1=C(C(=O)Nc2ccccc2)C(c2ccncc2)C(C#N)=C(SCC(=O)Nc2ccccc2)N1 (configuration not stated) | -8% | ? | -10% | 10 | -7%
COc1ccc(NC(=O)C/C(C)=N/NC(=O)C(=O)Nc2cccc(Cl)c2C)c(OC)c1 | . | 1.3µM* | . | . | .
C/C(=N/NC(=O)CNc1ccc(C)cc1)c1ccc(Br)s1 | -19% | 14µM* | -3% | -23 | -7%
N=c1sccn1CC(=O)Nc1ccc(Cl)cc1[N+](=O)[O-] | . | 28µM* | . | . | .
CCC(C(=O)NC(C)CCc1ccco1)n1nc(C)n2c(cc3occc32)c1=O (configuration not stated) | -2% | ? | -5% | -100* | -10%
Cc1ccc(-c2cn3c(n2)sc2cc(C(=O)NCCC4=CCCCC4)ccc23)c(C)c1 | . | . | . | . | 0%[46 µM]
CCN1C(=O)N[C@@H](c2ccccc2)C1=O | -3% | 1%[20.9 µM] | -5%[25.6 µM] | . | ?
NC(=O)C1CCN(C2CC(=O)N(c3cccc(F)c3)C2=O)CC1 (configuration not stated) | 0% | 22µM* | 1% | 15 | 3%
CCCCCCCN1N=C(C)C(C(=O)c2ccccc2)C1=O (configuration not stated) | 0% | -4% | -19% | -85* | ?
O=C(NC(=S)Nc1cccc2ncccc12)c1ccccc1 | . | 14µM* | . | . | 5%[46 µM]
CCOC(=O)c1ccc(NC(=O)C(C)NS(=O)(=O)c2ccc(OC)cc2)cc1 (configuration not stated) | ? | 14µM* | -8% | 42 | -6%
S=C(Nc1ccc(Oc2ccccc2)cc1)NC1CCCCCC1 | -14% | ? | ? | -3 | ?

Source: PubChem
